Screens deposited in PubChem by National Center for Advancing Translational Sciences (NCATS).
MCF10A rereplic = inducers of DNA re-replication in MCF 10A breast cells. MCF 10A DNA re-replication, Hoechst nuclear intensity, 48 h. AID 624296. Potency, µM (highest dose often 46.1 µM), for inactives: at the top dose activity, positive = re-replication, usual class: activators. 2.9% of 350,000 active; note: % of control where 0% means no effect; nearly all actives have a fitted effect of over 50% in size
SW480 rerep = induces DNA re-replication in SW480 colon adenocarcinoma cells; SW480 DNA re-replication, Hoechst DNA content imaging, 48 h; Potency, µM (series often up to 46.1 µM), for inactives: at the highest dose re-replication activation, hits mostly activators; 1.8% of 340,000 active; note: % of control where 0% means no effect; nearly all actives have a fitted effect of over 55% in size
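Quantitative HTS format with DMSO vehicle controls; 48 hr drug incubation at 37 C, then 40 min Hoechst staining and scanning imager measurement at 405 nm excitation.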
Gal4-VP16 FLuc = inhibits Gal4-VP16 luciferase reporter, ROR gamma counter-screen | Drosophila S2 Gal4-VP16 UAS-luciferase, luminescence, 20 h | Potency, µM (highest dose often 53.6 µM), for the others: at the highest dose activity, negative = inhibition, usual class: inhibitors | 3.5% of 310,000 active;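 note: Gal4-VP16 expression switched on by copper sulfate through the metallothionein promoter; % is set by controls: 0 for no effect and ±100 for the full control effect; nearly all actives have a fitted effect of over 50% in size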
RORgamma inh = ROR gamma (mouse) transcription inhibition; P51450; Drosophila S2 Gal4-RORgamma UAS-luciferase reporter, 20 h; Potency, µM (doses to about 53.6 µM), for the others: at the top dose activity change, negative = inhibition, actives largely listed as inhibitors; 5.4% of 310,000 active; note: % is set by controls: 0 for no effect and ±100 for the full control effect; nearly all actives have a fitted effect of over 60% in size
Target sequence (P51450 whole entry, looked up, the tested form may be a part): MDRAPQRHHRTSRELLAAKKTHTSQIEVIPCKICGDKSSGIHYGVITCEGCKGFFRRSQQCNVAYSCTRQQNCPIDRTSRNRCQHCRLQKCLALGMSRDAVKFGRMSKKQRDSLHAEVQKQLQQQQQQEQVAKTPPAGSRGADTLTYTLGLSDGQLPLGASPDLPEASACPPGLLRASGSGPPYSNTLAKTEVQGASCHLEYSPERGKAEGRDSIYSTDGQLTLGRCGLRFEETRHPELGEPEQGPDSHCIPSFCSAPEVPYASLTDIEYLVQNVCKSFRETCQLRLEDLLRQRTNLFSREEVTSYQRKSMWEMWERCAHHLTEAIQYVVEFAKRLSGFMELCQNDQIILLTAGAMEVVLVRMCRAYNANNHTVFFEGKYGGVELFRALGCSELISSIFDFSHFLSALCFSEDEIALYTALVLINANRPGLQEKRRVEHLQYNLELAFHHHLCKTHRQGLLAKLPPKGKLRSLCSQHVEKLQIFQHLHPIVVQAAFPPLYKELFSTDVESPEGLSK
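Luciferase reporter read in Schneider cells carrying Gal4-RORγ (mouse) and UAS-Photinus luciferase; cells given compound 1 h before 700 uM copper sulfate induction, then incubated 20 h at ambient temperature.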
ELG1 DNA repair = inhibitors of ELG1-dependent DNA repair in HEK293T cells | AID 504467 | HEK293T ELG1-luciferase reporter, luminescence, 16 h; DNA damage induced by 5-fluorouridine | 2.3% of 330,000 active | Potency, µM (top dose mostly 46.1 µM), for inactives: at the highest dose activity change, negative = inhibition, hits mostly inhibitors; note: % is set by controls: 0 for no effect and ±100 for the full control effect; nearly all actives have a fitted effect of over 55% in size
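Cells (2,000 per well) received 5-fluorouridine plus test compound or DMSO and were incubated 16 hr at 37 °C, 5% CO2. Luciferase activity was read by luminescence 30 min after ONE-Glo addition; signal suppression marked inhibition of damage-induced ELG1 function.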
* hit, by the source's call; ? = inconclusive; · = no result given; [ ] = dose if it differs, or a comment. Hits are enriched below; roughly 10% of the tested compounds scored in any of these assays. Calls come from the whole dose curve; as a rule, active = well fitted curve in the direction sought with a large enough effect; inconclusive = small, poorly fitted or top-dose-only effect, or another doubt; inactive = no such curve, though single readings can be large; an effect the other way counts as inactive or inconclusive. Potency is the fitted concentration of half-maximal effect.

SMILES	MCF10A rereplic	SW480 rerep	Gal4-VP16 FLuc	RORgamma inh	ELG1 DNA repair
CCOC(=O)c1cnn(-c2ccccn2)c1N	4%	-7%	-2%	32%	?
CC(C)(C)OC(=O)CNC(=O)c1nc[nH]c1C(=O)NCC(=O)OC(C)(C)C	?	?	-10%	-24%	-2%
Cc1cn2c(=O)c(C(=O)N3CCN(c4ccccc4)CC3)cnc2s1	2%	1%	·	·	?
CSc1cccc(NC(=S)N2CCCN(Cc3cccc(Cl)c3)C2)c1	?	?	?	10µM*	?
NC(=O)c1nsc(C(=O)N(CC(=O)NC2CCCC2)Cc2ccc3c(c2)OCO3)c1N	2%	?	1%	7%	-18%
O=C(NN1CCOCC1)c1ccc(Cl)c(Cl)c1	-10%	-5%	-5%	-4%	-1%
CC(=O)Nc1ccc(S(=O)(=O)NC2CC(=O)N(c3ccc(C)cc3)C2)cc1 (stereo unspecified)	-15%	6.5µM*	·	·	7%
COc1ccc(Cl)cc1NC(=S)Nc1cccnc1	-2%	-6%	-12%	-11%	3%
COc1ccc(C=O)cc1OS(=O)(=O)c1ccc(NC(C)=O)cc1	?	18µM*	-3%	-4%	?
CCOc1cc(CNc2ccc3c(c2)OCCO3)cc(Br)c1OC	1.6µM*	7.3µM*	11%	46%	17%
Cc1ccc(-c2cc(C(=O)NNC(=O)c3csc(N4CCOCC4)n3)c3ccccc3n2)cc1	1%	6%	·	·	?
O=C(O)CC(NC(=O)C1c2ccccc2Oc2ccccc21)c1ccc(Cl)cc1 (stereo unspecified)	15%	-9%	-2%	5%	?
CCn1cc(C2=NC(CCSC)CO2)c2ccccc21 (stereo unspecified)	-1%	-3%	?	7.9µM*	9%
CC(C)(C)c1ccc(/C=N/N2C(=O)CSC2=S)cc1	15%	-13%	?	10µM*	?
O=C(Nc1ccc2c(c1)CCC2)C1CCCN(c2ncccn2)C1 (stereo unspecified)	4%	-3%	2%	39%	?
COc1ccccc1-n1nnnc1SCC(=O)N(C)C1CCS(=O)(=O)C1 (stereo unspecified)	16%	-5%	·	·	4%
N#CC1=C(S)N(c2ccccc2)C(c2ccc(-c3ccc(Cl)c(Cl)c3)o2)NC1=O (stereo unspecified)	3%	2%	?	10µM*	4%
CC1CCN(C(=O)/C(=C\c2cccs2)NC(=O)c2ccccc2)CC1	-2%	11%	18µM*	2.8µM*	-12%
COc1ccccc1NC(=O)Cn1c(O)c(N=NC(=O)c2ccccc2O)c2ccccc21	14%	?	-9%	38%	?
COc1ccc(C2=NCCc3cc(OC)c(OC)cc32)cc1OC	-17%	59%	6.3µM*	-7%	-2%
CCCCn1c(Nc2ccc(OC)cc2)nc2ccccc21	0%	2%	?	10µM*	1%
O=C(CCCCCNc1nc(=S)[nH]c2ccccc12)NCCc1c[nH]c2ccccc12	?	0%	?	?	18µM*
Cc1nn(Cc2ccccc2)c(C)c1C(=O)NCCN1C(=O)S/C(=C\c2ccccc2)C1=O	26µM*	?	-24%	?	-10%
CCCCN(CC)S(=O)(=O)c1ccc(C(=O)Nc2nnc(-c3cccs3)o2)cc1	?	?	0.13µM*	0.028µM*	?
CCn1c(=O)cc(SCC(=O)NCC2CCCO2)c2ccccc21 (stereo unspecified)	4%	-1%	2%	-2%	?
SMILES	MCF10A rereplic	SW480 rerep	Gal4-VP16 FLuc	RORgamma inh	ELG1 DNA repair
COc1ccc(C(=O)COC(=O)c2cc(=O)c3ccccc3o2)cc1	4%	7%	·	·	0%
CCCOc1ccc(-c2c(C(=O)N/N=C/c3ccccc3)nnn2-c2nonc2N)cc1	-5%	-3%[9.22 µM]	-4%	-28%	?
NNc1nc(Nc2ccc([N+](=O)[O-])cc2)nc(N2CCCCCC2)n1	13%	-8%	16µM*	?	?
CCOC(=O)c1c(C)nc2sc(C(=O)Nc3ccc(OC)cc3)c(N)c2c1-c1ccc(OC)cc1	3.5µM*	?	4%	3%	?
CCOC(=O)CC(=O)CSc1nc2c(cc1C#N)CCC2	4.6µM*	?	?	?	17%
Cc1ccn2c(=O)nc(SCC(=O)N3CCCCC3)nc2c1	-2%	-74%	·	·	?
O=C(O)c1ccccc1NC(=O)C(Cc1ccccc1)N1C(=O)c2ccccc2C1=O (stereo unspecified)	-2%	-20%	4%	17%	17%
CN(Cc1c(F)cccc1Cl)C(=O)c1cnc2ccccc2n1	3%	-32%	-14%	1%	21%
COc1ccc(S(=O)(=O)NNC(=O)c2cc3ccccc3o2)cc1	-3%	-5%	7%	3%	-7%
N/C(=N\OC(=O)c1ccc(Cl)cc1Cl)c1cccnc1	5%	10%	?	-28%	?
Cc1nc2c3cc(F)ccc3n(Cc3ccc(F)cc3)c2s1	?	?	-5%	-5%[10 µM]	-5%
C=CCC[C@@H](Cc1ccc(F)cc1)C(=O)OC[C@H](Cc1c[nH]c2ccccc12)NC(=O)[C@H](CC=C)CC(=O)N(CCO)Cc1ccccc1	?	?	·	·	18µM*
COC(=O)C1=C(C)NC(=S)NC1c1ccc(-c2cc(Cl)ccc2Cl)o1 (stereo unspecified)	?	?	4.5µM*	4µM*	?
Cc1ccc(C(=O)NNC(=O)c2n[nH]c(=O)c3ccccc23)cc1C	-1%	-9%	·	·	?
Cc1nnsc1C(=O)Nc1ccc(S(=O)(=O)N2CCCCC2)cc1	9%	-13%	-2%	3%	12µM*
CCSc1nsc(NC(=O)Nc2cccc(F)c2)n1	16µM*	?	?	?	?
COc1ccc(OC)c(NC(=O)C2CCCN(S(=O)(=O)c3ccc(-n4cnnn4)cc3)C2)c1 (stereo unspecified)	27%	-6%	-7%	43%	26µM*
COc1ccc(CNC(=O)COC(=O)c2ccc(OCC3CCCO3)cc2)cc1 (stereo unspecified)	8%	?	·	·	-23%
COc1ccc(C(C)=O)cc1COC(=O)C1CCN(C(=O)c2ccc(Cl)cc2)CC1	0%	-1%	·	·	-8%
